Assay in all cases: DAPPL (digital affinity profiling via proximity ligation, sequencing); 10 mM Tris-HCl pH 7.5, 50 mM NaCl, 1 mM DTT, 4% glycerol, room temperature, 30 min; GST-TFs on glutathione beads, 16-mer random dsDNA library, 0.1% formaldehyde crosslink after washing; high values mean tight binding
The target of test [1] is T1, FLI1 (Homo sapiens, UniProt Q01543 1-452).
T1 sequence: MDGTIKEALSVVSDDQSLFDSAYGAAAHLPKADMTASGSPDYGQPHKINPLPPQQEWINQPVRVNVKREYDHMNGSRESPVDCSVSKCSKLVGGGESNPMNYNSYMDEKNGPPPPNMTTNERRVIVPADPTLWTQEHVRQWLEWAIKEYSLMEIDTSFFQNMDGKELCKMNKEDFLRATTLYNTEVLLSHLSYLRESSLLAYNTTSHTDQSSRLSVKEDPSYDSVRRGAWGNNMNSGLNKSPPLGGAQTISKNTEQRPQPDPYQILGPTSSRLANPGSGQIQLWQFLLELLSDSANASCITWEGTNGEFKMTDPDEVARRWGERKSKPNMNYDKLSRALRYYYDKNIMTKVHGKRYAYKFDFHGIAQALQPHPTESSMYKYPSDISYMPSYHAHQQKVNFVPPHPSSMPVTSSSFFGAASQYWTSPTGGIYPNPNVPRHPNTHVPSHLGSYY
The following applies: protein: recombinant; tags: N-terminal GST; dsDNA, one strand shown. The gist of the method:
(§1)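 Sequencing on an Illumina NextSeq500 followed washing, crosslinking with 0.1% formaldehyde, proximity ligation (BsaI/T4 ligase, 1 h, 37 °C) and PCR amplification of pools that had been incubated for 30 min at room temperature with 200 nmole of a random double-stranded 16-mer DNA library in Tris/NaCl/DTT/glycerol buffer. Each pool held DNA-barcoded human transcription factors, expressed in yeast as GST fusions and captured on glutathione beads, plus a tag-only sample. Binding signal is a hexamer's read frequency for a factor divided by its frequency in the tag-only sample.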

In test [2] the target is T2, ELK1 (Homo sapiens, UniProt P19419 1-428).
T2 sequence: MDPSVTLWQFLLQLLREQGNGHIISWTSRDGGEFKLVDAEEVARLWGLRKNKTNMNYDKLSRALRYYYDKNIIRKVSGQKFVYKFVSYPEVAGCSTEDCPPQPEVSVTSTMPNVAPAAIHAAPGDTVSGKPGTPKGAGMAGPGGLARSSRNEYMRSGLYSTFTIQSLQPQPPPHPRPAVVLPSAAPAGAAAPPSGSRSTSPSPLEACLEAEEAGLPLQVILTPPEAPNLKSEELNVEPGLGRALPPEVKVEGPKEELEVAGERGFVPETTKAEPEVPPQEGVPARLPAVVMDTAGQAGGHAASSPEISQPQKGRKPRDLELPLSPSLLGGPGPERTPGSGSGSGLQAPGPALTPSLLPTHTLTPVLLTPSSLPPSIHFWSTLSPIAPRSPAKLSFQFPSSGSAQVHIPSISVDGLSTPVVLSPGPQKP
The following applies: protein: recombinant; tags: N-terminal GST; dsDNA, one strand shown. The gist of the method: as §1

The target of test [3] is T3, GABPA (Homo sapiens, UniProt Q06546 1-454).
T3 sequence: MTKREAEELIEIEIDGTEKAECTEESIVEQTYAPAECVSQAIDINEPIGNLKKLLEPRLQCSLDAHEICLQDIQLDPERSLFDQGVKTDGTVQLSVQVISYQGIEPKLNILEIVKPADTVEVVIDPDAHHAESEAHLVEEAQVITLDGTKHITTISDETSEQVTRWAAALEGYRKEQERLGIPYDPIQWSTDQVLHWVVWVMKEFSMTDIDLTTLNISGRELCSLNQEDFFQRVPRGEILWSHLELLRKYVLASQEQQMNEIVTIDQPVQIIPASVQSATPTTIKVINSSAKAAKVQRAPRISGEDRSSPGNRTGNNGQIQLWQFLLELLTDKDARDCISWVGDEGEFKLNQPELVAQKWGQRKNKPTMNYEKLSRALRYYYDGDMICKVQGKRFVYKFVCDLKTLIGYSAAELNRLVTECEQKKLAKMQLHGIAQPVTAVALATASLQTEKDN
The note with it: protein: recombinant; tags: N-terminal GST; dsDNA, one strand shown. The gist of the method: as §1

The target of test [4] is T4, ERG (Homo sapiens, UniProt P11308 1-479).
T4 sequence: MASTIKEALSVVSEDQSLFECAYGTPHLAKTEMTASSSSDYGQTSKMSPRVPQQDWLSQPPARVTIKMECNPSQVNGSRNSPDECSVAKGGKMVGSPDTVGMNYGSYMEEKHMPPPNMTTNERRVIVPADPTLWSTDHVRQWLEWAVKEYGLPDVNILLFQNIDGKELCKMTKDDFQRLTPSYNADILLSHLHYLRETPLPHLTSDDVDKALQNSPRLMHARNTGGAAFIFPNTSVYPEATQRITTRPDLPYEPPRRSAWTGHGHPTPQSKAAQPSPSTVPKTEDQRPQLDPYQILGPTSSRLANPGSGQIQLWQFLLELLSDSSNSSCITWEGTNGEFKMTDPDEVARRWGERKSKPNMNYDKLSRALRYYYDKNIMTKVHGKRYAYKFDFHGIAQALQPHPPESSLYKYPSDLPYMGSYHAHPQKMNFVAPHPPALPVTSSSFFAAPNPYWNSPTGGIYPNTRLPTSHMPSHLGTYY
The note with it: protein: recombinant; tags: N-terminal GST; dsDNA, one strand shown. An outline of the steps:
as §1

The target in test [5] is ELF1 (Homo sapiens, UniProt P32519 1-619). The following applies: protein: recombinant; tags: N-terminal GST; dsDNA, one strand shown. The gist of the method: as §1
Chain of ELF1 (P32519 whole entry): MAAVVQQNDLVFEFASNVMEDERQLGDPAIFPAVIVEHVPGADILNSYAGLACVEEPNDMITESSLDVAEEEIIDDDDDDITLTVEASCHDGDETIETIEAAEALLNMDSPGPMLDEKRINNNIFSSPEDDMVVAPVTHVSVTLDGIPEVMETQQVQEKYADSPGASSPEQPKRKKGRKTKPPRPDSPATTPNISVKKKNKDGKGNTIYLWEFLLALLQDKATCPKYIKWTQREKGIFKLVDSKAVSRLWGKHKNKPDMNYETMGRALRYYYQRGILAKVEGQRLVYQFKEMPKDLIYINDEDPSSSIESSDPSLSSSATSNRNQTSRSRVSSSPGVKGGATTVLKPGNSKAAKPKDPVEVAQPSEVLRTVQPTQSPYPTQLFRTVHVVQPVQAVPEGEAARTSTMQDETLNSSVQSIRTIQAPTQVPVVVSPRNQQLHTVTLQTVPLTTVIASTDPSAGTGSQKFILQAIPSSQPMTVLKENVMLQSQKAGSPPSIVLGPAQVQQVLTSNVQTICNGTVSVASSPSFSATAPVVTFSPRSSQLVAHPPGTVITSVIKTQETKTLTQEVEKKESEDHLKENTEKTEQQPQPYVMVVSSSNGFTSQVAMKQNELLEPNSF
Test [6] deals with T5, EHF (Homo sapiens, UniProt Q9NZC4 1-300).
T5 sequence: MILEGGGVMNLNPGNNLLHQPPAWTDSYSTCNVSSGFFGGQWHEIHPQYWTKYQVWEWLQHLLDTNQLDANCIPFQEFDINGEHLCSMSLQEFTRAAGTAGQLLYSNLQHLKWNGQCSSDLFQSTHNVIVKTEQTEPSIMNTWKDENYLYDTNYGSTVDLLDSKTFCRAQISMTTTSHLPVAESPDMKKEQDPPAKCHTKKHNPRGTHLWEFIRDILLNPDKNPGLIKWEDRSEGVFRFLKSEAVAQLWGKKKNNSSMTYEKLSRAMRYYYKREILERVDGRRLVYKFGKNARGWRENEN
The following applies: protein: recombinant; tags: N-terminal GST; dsDNA, one strand shown. An outline of the steps: as §1

In test [7] the target is SPI1 (Homo sapiens, UniProt P17947 1-270). The following applies: protein: recombinant; tags: N-terminal GST; dsDNA, one strand shown. An outline of the steps: as §1
Test [8] addresses SPIB (Homo sapiens, UniProt Q01892 1-262). The following applies: protein: recombinant; tags: N-terminal GST; dsDNA, one strand shown. The gist of the method:
as §1

Test [9] deals with T6, ELK3 (Homo sapiens, UniProt P41970 1-407).
T6 sequence: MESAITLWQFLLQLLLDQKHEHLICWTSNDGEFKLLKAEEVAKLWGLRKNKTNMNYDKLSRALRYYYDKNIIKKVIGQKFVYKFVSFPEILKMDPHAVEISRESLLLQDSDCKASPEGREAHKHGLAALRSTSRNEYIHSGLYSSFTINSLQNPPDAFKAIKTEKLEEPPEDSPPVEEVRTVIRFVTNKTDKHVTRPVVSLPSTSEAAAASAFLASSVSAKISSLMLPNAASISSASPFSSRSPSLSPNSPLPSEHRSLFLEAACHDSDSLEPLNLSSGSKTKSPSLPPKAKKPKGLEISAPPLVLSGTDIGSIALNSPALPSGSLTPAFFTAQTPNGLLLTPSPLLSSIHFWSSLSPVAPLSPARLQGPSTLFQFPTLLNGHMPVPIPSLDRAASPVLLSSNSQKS
The following applies: protein: recombinant; tags: N-terminal GST; dsDNA, one strand shown. An outline of the steps:
as §1

For test [10], the target named is T7, FEV (Homo sapiens, UniProt Q99581 1-238).
T7 sequence: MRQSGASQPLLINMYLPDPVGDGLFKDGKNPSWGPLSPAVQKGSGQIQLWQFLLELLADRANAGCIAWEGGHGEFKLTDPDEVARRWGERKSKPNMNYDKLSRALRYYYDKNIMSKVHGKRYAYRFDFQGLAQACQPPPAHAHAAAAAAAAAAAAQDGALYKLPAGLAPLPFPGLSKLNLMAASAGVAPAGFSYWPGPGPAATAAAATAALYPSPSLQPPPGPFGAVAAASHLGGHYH
The following applies: protein: recombinant; tags: N-terminal GST; dsDNA, one strand shown. An outline of the steps:
as §1

Test [11] has as its target ETV5 (Homo sapiens, UniProt P41161 1-510). The following applies: protein: recombinant; tags: N-terminal GST; dsDNA, one strand shown. An outline of the steps: as §1
Test [12] has as its target HSF1 (Homo sapiens, UniProt Q00613 1-529). The note with it: protein: recombinant; tags: N-terminal GST; chain copies: 3; dsDNA, one strand shown. The gist of the method: as §1
Test [13] deals with T8, SPIC (Homo sapiens, UniProt Q8N5J4 1-248).
T8 sequence: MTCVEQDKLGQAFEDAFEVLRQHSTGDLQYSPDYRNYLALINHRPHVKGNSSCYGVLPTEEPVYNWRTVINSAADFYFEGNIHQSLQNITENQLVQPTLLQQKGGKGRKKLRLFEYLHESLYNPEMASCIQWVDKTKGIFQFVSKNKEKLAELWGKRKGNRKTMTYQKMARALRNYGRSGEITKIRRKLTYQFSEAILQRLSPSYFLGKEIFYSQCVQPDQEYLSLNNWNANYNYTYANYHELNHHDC
The following applies: protein: recombinant; tags: N-terminal GST; dsDNA, one strand shown. An outline of the steps: as §1

The target in test [14] is ELF4 (Homo sapiens, UniProt Q99607 1-663). The following applies: protein: recombinant; tags: N-terminal GST; dsDNA, one strand shown. The gist of the method: as §1
Chain of ELF4 (Q99607 whole entry): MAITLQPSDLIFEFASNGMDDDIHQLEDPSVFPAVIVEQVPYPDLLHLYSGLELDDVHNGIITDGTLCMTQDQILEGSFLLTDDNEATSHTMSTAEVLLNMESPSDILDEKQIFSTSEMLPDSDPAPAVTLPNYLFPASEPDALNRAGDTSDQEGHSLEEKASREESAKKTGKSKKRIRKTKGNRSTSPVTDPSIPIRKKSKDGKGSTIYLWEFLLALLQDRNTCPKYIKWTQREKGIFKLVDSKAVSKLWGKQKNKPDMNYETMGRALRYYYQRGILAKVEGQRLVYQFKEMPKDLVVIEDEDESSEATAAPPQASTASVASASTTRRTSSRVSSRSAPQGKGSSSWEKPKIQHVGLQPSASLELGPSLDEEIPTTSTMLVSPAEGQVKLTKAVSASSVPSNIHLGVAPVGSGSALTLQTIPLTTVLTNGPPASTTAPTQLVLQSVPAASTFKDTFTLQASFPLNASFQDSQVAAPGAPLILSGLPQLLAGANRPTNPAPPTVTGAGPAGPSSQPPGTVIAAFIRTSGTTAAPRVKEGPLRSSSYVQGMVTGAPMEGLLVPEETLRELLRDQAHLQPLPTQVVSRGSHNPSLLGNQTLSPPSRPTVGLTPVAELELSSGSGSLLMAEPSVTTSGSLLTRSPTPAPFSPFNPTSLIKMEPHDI
Test [15] addresses T9, ELK4 (Homo sapiens, UniProt P28324-2 1-405).
T9 sequence: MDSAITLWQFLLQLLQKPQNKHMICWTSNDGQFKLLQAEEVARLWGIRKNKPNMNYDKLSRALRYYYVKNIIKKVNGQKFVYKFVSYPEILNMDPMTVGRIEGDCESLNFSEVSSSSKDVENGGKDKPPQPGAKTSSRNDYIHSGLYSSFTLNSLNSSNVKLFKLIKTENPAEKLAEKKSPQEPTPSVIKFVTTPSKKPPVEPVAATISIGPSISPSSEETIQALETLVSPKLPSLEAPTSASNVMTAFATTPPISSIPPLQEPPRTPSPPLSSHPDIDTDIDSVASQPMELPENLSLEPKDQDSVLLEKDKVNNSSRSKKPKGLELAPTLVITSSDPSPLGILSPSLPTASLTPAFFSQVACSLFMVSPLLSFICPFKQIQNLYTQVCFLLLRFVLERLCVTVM
The following applies: protein: recombinant; tags: N-terminal GST; dsDNA, one strand shown. An outline of the steps:
as §1

For test [16], the target named is T10, ETV2 (Homo sapiens, UniProt O00321 1-342).
T10 sequence: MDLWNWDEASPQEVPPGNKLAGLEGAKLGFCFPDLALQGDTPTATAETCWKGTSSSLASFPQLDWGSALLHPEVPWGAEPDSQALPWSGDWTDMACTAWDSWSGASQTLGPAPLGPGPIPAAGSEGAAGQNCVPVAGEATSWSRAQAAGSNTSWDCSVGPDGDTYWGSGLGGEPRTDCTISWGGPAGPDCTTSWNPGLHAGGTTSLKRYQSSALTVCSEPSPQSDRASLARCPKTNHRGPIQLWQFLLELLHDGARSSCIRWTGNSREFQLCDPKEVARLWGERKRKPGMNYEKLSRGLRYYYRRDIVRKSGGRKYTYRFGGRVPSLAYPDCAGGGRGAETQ
The following applies: protein: recombinant; tags: N-terminal GST; dsDNA, one strand shown. The gist of the method:
as §1

The target in test [17] is T11, ELF3 (Homo sapiens, UniProt P78545 1-371).
T11 sequence: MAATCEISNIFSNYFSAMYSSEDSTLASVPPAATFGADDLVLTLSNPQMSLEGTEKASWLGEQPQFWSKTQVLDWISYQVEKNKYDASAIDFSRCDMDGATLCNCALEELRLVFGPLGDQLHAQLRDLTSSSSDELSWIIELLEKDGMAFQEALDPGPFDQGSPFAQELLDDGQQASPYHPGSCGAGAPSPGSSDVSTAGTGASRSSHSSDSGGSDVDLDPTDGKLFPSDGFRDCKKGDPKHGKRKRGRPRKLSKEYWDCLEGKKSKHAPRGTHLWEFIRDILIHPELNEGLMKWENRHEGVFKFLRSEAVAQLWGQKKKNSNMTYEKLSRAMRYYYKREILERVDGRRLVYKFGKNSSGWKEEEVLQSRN
The following applies: protein: recombinant; tags: N-terminal GST; dsDNA, one strand shown. The gist of the method: as §1

The target in test [18] is ETV1 (Homo sapiens, UniProt P50549 1-477). The note with it: protein: recombinant; tags: N-terminal GST; dsDNA, one strand shown. The gist of the method: as §1
Chain of ETV1 (P50549 whole entry): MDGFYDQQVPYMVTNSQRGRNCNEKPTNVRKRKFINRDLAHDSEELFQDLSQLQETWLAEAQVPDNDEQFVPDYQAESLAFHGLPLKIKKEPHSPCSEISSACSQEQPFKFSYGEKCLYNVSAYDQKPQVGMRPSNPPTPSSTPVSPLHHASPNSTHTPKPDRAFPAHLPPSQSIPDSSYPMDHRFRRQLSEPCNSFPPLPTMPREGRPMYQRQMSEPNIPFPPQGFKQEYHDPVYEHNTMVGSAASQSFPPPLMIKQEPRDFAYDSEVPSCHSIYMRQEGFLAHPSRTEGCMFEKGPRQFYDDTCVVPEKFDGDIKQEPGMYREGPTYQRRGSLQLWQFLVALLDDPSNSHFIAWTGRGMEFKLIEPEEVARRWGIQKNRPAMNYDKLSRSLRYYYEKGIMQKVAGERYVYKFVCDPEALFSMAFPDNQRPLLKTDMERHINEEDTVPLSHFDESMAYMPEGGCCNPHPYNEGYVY

Chain of SPIB (Q01892 whole entry): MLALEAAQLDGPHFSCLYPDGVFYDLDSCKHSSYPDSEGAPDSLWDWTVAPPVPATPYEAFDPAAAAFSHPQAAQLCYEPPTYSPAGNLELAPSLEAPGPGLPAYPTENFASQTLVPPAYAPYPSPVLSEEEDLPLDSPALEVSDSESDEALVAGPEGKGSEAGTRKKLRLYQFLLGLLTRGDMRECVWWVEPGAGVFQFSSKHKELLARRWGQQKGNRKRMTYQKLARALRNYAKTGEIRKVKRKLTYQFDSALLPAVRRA
Chain of ETV5 (P41161 whole entry): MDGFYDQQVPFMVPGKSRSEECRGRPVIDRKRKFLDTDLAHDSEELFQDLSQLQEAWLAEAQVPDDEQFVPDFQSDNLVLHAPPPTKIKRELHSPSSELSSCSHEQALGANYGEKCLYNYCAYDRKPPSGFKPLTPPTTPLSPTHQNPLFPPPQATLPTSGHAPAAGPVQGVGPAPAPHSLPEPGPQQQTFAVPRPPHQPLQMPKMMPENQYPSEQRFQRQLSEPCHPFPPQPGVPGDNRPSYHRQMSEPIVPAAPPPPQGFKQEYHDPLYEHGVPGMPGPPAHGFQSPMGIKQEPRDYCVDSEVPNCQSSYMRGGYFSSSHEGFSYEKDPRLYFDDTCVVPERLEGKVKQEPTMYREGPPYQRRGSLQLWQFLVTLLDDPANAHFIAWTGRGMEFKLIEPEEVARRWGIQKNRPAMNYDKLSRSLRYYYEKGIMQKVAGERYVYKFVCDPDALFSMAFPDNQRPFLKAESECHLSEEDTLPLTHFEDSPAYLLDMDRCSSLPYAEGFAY
Chain of HSF1 (Q00613 whole entry): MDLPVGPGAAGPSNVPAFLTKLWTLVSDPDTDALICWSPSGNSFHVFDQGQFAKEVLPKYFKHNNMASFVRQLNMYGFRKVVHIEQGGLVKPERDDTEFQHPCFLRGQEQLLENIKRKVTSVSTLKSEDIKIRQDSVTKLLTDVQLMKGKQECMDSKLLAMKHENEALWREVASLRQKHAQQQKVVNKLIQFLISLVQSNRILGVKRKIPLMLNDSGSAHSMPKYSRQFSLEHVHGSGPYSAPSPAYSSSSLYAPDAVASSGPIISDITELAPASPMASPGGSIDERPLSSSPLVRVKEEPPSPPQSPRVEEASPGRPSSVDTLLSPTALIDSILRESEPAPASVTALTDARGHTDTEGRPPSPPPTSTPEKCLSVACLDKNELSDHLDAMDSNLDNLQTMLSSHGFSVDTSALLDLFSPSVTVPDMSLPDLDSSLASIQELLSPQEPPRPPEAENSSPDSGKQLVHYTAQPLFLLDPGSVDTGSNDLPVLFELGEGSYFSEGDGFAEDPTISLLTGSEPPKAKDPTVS

TGTACG: the binding signal in [1] is 1.18 fold enrichment (6-mer frequency, TF over GST control); in test [2], 1.23 fold enrichment (6-mer frequency, TF over GST control); in test [3], 1.08 fold enrichment (6-mer frequency, TF over GST control); in test [4], 1.15 fold enrichment (6-mer frequency, TF over GST control); in [5], 1.11 fold enrichment (6-mer frequency, TF over GST control); in [6], 1.12 fold enrichment (6-mer frequency, TF over GST control). The binding signal in [7] was 1.19 fold enrichment (6-mer frequency, TF over GST control); in test [8], 1.1 fold enrichment (6-mer frequency, TF over GST control); in test [9], 1.23 fold enrichment (6-mer frequency, TF over GST control); in [10] it was 1.2 fold enrichment (6-mer frequency, TF over GST control); in test [11], 1.23 fold enrichment (6-mer frequency, TF over GST control); in test [12], 1.01 fold enrichment (6-mer frequency, TF over GST control). Also, the binding signal in test [13] was 1.23 fold enrichment (6-mer frequency, TF over GST control); in test [14] it was 1.2 fold enrichment (6-mer frequency, TF over GST control); in test [15], 1.34 fold enrichment (6-mer frequency, TF over GST control); in [16], 1.13 fold enrichment (6-mer frequency, TF over GST control); in [17] it was 1.13 fold enrichment (6-mer frequency, TF over GST control); in test [18] it was 1.24 fold enrichment (6-mer frequency, TF over GST control).

These data come from publication PMC7862700, “An all-to-all approach to the identification of sequence-specific readers for epigenetic DNA modifications on cytosine”.
